Screening data from PubChem.
Only some compounds are listed: those with a hit (about 19% of all), similar ones and a draw of the others.
TDP1 cell CPT = DT40-hTDP1 cell growth loss with CPT. chicken DT40 Tdp1-/-;hTDP1 cells + 20 nM CPT, ATP luminescence, 48 h. Potency, µM (top dose mostly 46.2 µM), most hits filed as inhibitors. 420,000 compounds, 12% hits; further: nearly all actives have a fitted effect of over 55% in size
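Cell growth measured by CellTiter-Glo luminescence after a minimum 48 h, 37 C compound exposure with 20 nM CPT in Tdp1-knockout DT40 cells stably expressing hTDP1, seeded 400/well; qHTS titration format.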
HT1080NT lethal = kills 2HG-producing HT-1080-NT fibrosarcoma cells; AID 686970; Potency, µM (highest dose often 46.1 µM), actives largely listed as cytotoxic; 360,000 compounds, 1.6% hits; HT-1080-NT fibrosarcoma viability, CellTiter-Glo ATP luminescence, 48 h;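 further: NT is the 2HG producing partner of a matched IDH1 knockdown line; nearly all actives have a fitted effect of over 55% in size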
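Toxicity toward the 2HG-producing NT line was scored as %Activity, normalised to DMSO and no-cell wells, from CellTiter-Glo luminescence after 48 hours' treatment.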
HT1080 IDH1KD tx = toxicity to HT-1080 IDH1 knockdown cells (counter line) | AID 686971 | 360,000 compounds, 2% hits | HT-1080 IDH1 knockdown viability, ATP luminescence, 48 h | Potency, µM (highest dose often 46.1 µM), hits mostly cytotoxic
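After a 2 h attachment period, IDH1KD HT-1080 cells took pin-transferred compound for 48 h at 37 °C; ATP-based luminescence after 10 min room-temperature reagent incubation reported viability.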
TDP1 cell noCPT = qHTS for Inhibitors of human tyrosyl-DNA phosphodiesterase 1 (TDP1): qHTS in cells in absence of CPT; Potency, µM (doses to about 46.2 µM), most hits filed as inhibitors; 420,000 compounds, 15% hits; DT40 Tdp1-/- hTDP1 cells, no CPT, ATP luminescence, 48 h; further: nearly all actives have a fitted effect of over 55% in size
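Stably hTDP1-transfected Tdp1-null chicken DT40 cells were treated with library compounds minus camptothecin and grown for at least 48 hr at 37 °C, after which cellular ATP was quantified by luminescence.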
KB-3-1 cytotox = kills parental KB-3-1 adenocarcinoma cells. AID 1347075. Potency, µM (series often up to 46.1 µM), actives largely listed as cytotoxic. KB-3-1 viability, CellTiter-Glo ATP luminescence, 72 h. 400,000 compounds, 1.4% hits; further: nearly all actives have a fitted effect of over 60% in size
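Cytotoxicity measured as CellTiter-Glo luminescence after 72 h at 37 C. Compound titrations were pinned onto drug-naive KB-3-1 parental adenocarcinoma cells grown in DMEM with 10% FBS, and normalized data fitted to concentration-response curves.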
KB-V1 MDR tox = kills drug-selected multidrug resistant KB-V1 cells | 400,000 compounds, 3.4% hits | Potency, µM (titrated, usually from 46.1 µM), usual class: cytotoxic | KB-V1 MDR cells viability, CellTiter-Glo, 72 h; further: nearly all actives have a fitted effect of over 60% in size
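Luminescent ATP read-out (CellTiter-Glo, 10 min) measures survival of drug-selected KB-V1 MDR cells after 72 h, 37 degrees C compound exposure. Medium: phenol-red-free DMEM, 10% FBS. Values from fitted concentration-response curves.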
A number is an active result; 0 = inactive; ? = inconclusive; - = not tested or not shown; [ ] = dose if it differs, or a comment. The call rests on the fitted dose curve; in most records, active means well fitted curve in the direction sought with a large enough effect; inconclusive means small, poorly fitted or top-dose-only effect, or another doubt; inactive means no such curve, though single readings can be large; an effect the other way counts as inactive or inconclusive.

SMILES	TDP1 cell CPT	HT1080NT lethal	HT1080 IDH1KD tx	TDP1 cell noCPT	KB-3-1 cytotox	KB-V1 MDR tox
Cc1ccc(S(=O)(=O)N2CCOC23CCN(C(=O)c2ccc(Cl)cc2Cl)CC3)cc1	?	?	0	21µM	?	0
CCOc1cccc(-c2nnc3sc(COc4ccccc4)nn23)c1	0	0	0	0	0	?
Cc1ccc(S(=O)(=O)N2CCN(C(=O)COC(=O)Cc3ccc(F)cc3)CC2)c(C)c1	0	0	0	0	0	0
CC(=O)c1ccc(NC(=O)Cn2cnc(S(=O)(=O)N3CCc4ccccc43)c2)cc1	0	0	0	0	0	0
COc1ccc(CCn2c(N)c(C#N)c3nc4ccccc4nc32)cc1OC	20.6µM	0	0	13µM	0	?
C#CCN1C(=O)C(O)(c2c(C)[nH]c3ccccc23)c2ccccc21 (configuration not stated)	4.6µM	0	0	3.3µM	?	?
N#Cc1cc2c(nc1SCC(=O)Nc1sc3c(c1C#N)CCC3)CCCC2	?	0	0	11.6µM	0	0
COc1ccc(-c2c3c(cc4ncn(Cc5ccccc5)c24)COC3=O)cc1	?	0	0	23µM	0	0
COc1ccc(-c2ccnc(SCC(=O)c3ccc(Cl)cc3)n2)cc1	0	0	0	?	0	?
O=C(CSc1n[nH]c(-c2ccc(F)cc2)n1)NCCc1ccccc1	0	-	-	?	-	-
O=C(CCC(=O)N1CCOCC1)NCCc1ccccc1	0	0	0	0	0	0
CCC(C)n1ncn(-c2ccc(N3CCN(c4ccc(OC[C@H]5CO[C@](Cn6cncn6)(c6ccc(Cl)cc6Cl)O5)cc4)CC3)cc2)c1=O (some centres not stated)	0	-	-	0	-	-
O=C(COc1ccccc1F)Nc1ccc2[nH]c(=O)[nH]c2c1	0	0	0	0	?	6.51µM
CCOc1ccccc1N(C)C(=O)c1sc2ncn(CC(=O)N3CCCCC3C)c(=O)c2c1C (configuration not stated)	?	0	0	?	0	0
CC(C)[C@H](NC(=O)Cc1ccccc1)C(=O)OCc1cc(=O)n2c(n1)sc1ccccc12	14.6µM	0	0	13µM	0	0
Cc1ccc(-c2ccccc2NC(=O)CCl)o1	15µM	0	0[9.24 µM]	21µM	0	0
O=C(NCc1ccco1)Nc1ccc(Br)cc1	0	0	0	?	0	0
Cc1ccc(NC(=O)c2ccc(CNS(=O)(=O)c3ccc4c(c3)C(C)(C)C(=O)N4C)cc2)cc1C	15µM	-	-	12µM	-	-
CN1CCN(c2ccc3c(c2)C2CC3CCN2C(=O)OCc2ccccc2)CC1 (configuration not stated)	?	0	0	?	0	0
CC(C)C(=O)Nc1cccc(-c2nc3ncccc3o2)c1	0	0	0	0	?	0
COc1ccc(S(=O)(=O)N2CCCCCC2)cc1NC(=O)Cc1cc(OC)c(OC)c(OC)c1	0	0	0	?	0	2.3µM
O=C(Nc1ccc(Cl)cc1)N1CCOC12CCCCC2	0	0	0	0	0	0
N=C(N)n1ncc2c1CCCC2=O	0	0	0	0	0	0
O=C(Nc1ccc(N2CCC(c3ccccc3)C2)c(C(=O)O)c1)c1ccc(Cl)cc1 (configuration not stated)	?	-	-	?	0	0
O=C(C1CCN(c2nnc(-n3cccc3)s2)CC1)N1CCN(Cc2ccc3c(c2)OCO3)CC1	?	0	0	14.6µM	0	0
SMILES	TDP1 cell CPT	HT1080NT lethal	HT1080 IDH1KD tx	TDP1 cell noCPT	KB-3-1 cytotox	KB-V1 MDR tox
Cc1cc(C)c(OCCCNCc2ccccc2)c(Br)c1	18.4µM	0	0	23.1µM	0	0
O=[N+]([O-])c1ccc(OCc2cnc(Cl)s2)c([N+](=O)[O-])c1	0	0	0	?	6.5µM	1.2µM
OC(C#Cc1ccccn1)c1cccs1 (configuration not stated)	18µM	?	?	16µM	?	?
Cc1nn(C(=O)c2cccc(F)c2)c(C)c1S(=O)(=O)N1CCOCC1	0	-	-	0	0	0
CCOc1cccc(OCCCn2c(-c3ccc(Br)cc3)nc3ccccc3c2=O)c1	0	-	-	0	0	?
Cn1c(=O)c2[nH]c(CCCCCc3nc4ccccc4[nH]3)nc2n(C)c1=O	0	0	0	0	?	?
Cc1ccc(-c2noc(CCCC(=O)NCc3ccco3)n2)cc1	?	-	-	18.4µM	-	-
CCCNC(=O)C1(C)CCN(C(=O)COc2ccc(Cl)cc2Cl)C1 (configuration not stated)	0	0	0	0	?	0
Cc1ccc(S(=O)(=O)N2C[C@@H](C)[C@]3(C2)[C@H](O)[C@H](OC(=O)Nc2cccs2)C[C@H]2C(=O)N(c4ccccc4)C(=O)[C@H]23)cc1	23.1µM	?	?	16.4µM	0	0
CN(C)c1ncc2nc(-c3cccs3)c(=O)n(C[C@H]3CCCO3)c2n1	0	-	-	0	-	-
CCCCC(=O)Nc1ccc2nc(SCC(=O)N3CCCC3)sc2c1	?	-	-	21µM	-	-
CCc1ccccc1NC(=O)CC(c1ccc(F)cc1)N1Cc2ccccc2C1=O (configuration not stated)	23µM	-	-	23µM	-	-
O=C(CNc1ccc2ccccc2c1)N/N=C/C=C/c1cccc([N+](=O)[O-])c1	?	?	?	?	0	0
Cc1ccc(NC(=S)NC2CC3CCCC(C2)N3Cc2cccs2)cc1 (configuration not stated)	?	?	?	18µM	0	?
CC(=O)c1ccc(N2CCN(C(=O)CNC(=O)c3ccc(Br)o3)CC2)cc1	?	0	0	?	0	0
Cc1cc(=O)n2nc(N3CCC(C(=O)Nc4ccc(C)c(Cl)c4)CC3)sc2n1	?	-	-	0	0	0
COc1ccc(NC(=O)C(=O)NCc2ccncc2)c(OC)c1	0	0	0	0	0	0
Cc1nnc2ccc(N3CCN(c4cccc(C(F)(F)F)c4)CC3)nn12	25.9µM	0	0	16.4µM	0	0
CCOC(=O)C1Nc2ccc(Br)cc2C2C=CCC12 (configuration not stated)	?	0	0	21µM	0	0
CCOc1cccc2cc(S(=O)(=O)c3ccccc3F)c(=O)oc12	0	-	-	0	0	0
O=C(COc1ccc(Cl)cc1)N1CCN(S(=O)(=O)c2cc(F)ccc2F)CC1	?	0	0	?	?	?
